Measured values published in PubChem BioAssay (NCATS).
Records with an inconclusive call do not appear. Active and inactive are the calls of the source. Unless noted, calls follow the shape of the dose curve; as a rule, active = well fitted curve in the direction sought with a large enough effect; inconclusive = small, poorly fitted or top-dose-only effect, or another doubt; inactive = no such curve, though single readings can be large; an effect the other way counts as inactive or inconclusive.

Tests used:
[1] = biological target: D(1A) dopamine receptor (Homo sapiens) (UniProt P21728); experiment: HTS Assay for Allosteric Agonists of the Human D1 Dopamine Receptor: Primary Screen for Potentiators (AID 488982); conditions: HEK293 T-REx D1 inducible cells, calcium flux, kinetic fluorescence; series mostly up to 8.37 µM; also: 0% is about no effect
In short: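 Calcium flux in an inducible, force-coupled HEK293 Trex D1 line (overnight at 30 C): agonist mode is the 180 s kinetic read after compound; potentiator mode is the following 180 s read after dopamine at EC20.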

[2] = Validation screen for small molecules that induce genotoxicity in human embryonic kidney (HEK293T) cells expressing luciferase-tagged ELG1 (AID 493106); conditions: luminescence; series mostly up to 46.1 µM; also: 0% is about no effect
In short: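 HEK293T cells expressing luciferase-tagged ELG1, 2,000 cells/well, exposed to compound 16 hr at 37 °C, 5% CO2. Luciferase read after ONE-Glo, 30 min at room temperature; increased signal indicates genetic stress.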

[3] = biological target: ATPase family AAA domain-containing protein 5 (Homo sapiens) (UniProt Q96QE3); experiment: Validation screen for small molecules that inhibit ELG1-dependent DNA repair in human embryonic kidney (HEK293T) cells expressing luciferase-tagged ELG1 (AID 493107); conditions: HEK293T ELG1-luciferase level, luminescence, 5-fluorouridine co-treatment, 16 h; series mostly up to 46.1 µM; also: nearly all actives have a fitted effect of over 70% in size; also: potency is read from the fitted curve at half-maximal effect
In short: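 HEK293T cells expressing luciferase-tagged ELG1, 2,000 per well, treated with 5-fluorouridine plus compound for 16 h at 37 C. ONE-Glo luminescence after 30 min at room temperature reports ELG1 reporter level.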

[4] = qHTS for Inhibitors of Cell Surface uPA Generation: Validation Assay (AID 493164); conditions: mouse cells, plasminogen activation; series mostly up to 38.3 µM; also: 0% is about no effect
In short: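 RAW 264.7 cells (4000/well) were plated overnight, then exposed for 18 h at 37 C, 5% CO2 to compounds in a 7-point 1:5 titration (2.45 nM–38.3 uM final). Intracellular ATP was read by ATP-Lite luminescence.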

[5] = biological target: Peptidyl-prolyl cis-trans isomerase NIMA-interacting 1 (Homo sapiens) (UniProt Q13526); experiment: qHTS Validation Assay to Find Inhibitors of Pin1 (AID 504536; active = well fitted inhibition curve with a large enough effect in the polarisation, with a control signal flat, not every such curve was filed as active; the % refers to the polarisation;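 also: 0% = full Pin1 enzyme wells and -100% = no-enzyme wells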); conditions: Pin1 fluorescence polarization peptide binding assay; series mostly up to 57.5 µM
In short: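 Fluorescence polarization competition: compounds (titration) displace HiFluor-488-labeled Pin1-1b peptide from Pin1 (0.3 uM final) in pH 7.5 HEPES buffer with DTT, 10 min at room temperature; %Activity normalized to no-enzyme wells, curves fitted.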

[6] = biological target: Phosphoglycerate kinase, glycosomal (Trypanosoma brucei brucei) (UniProt P07378); experiment: qHTS Validation Assay to Find Inhibitors of Phosphoglycerate Kinase (AID 504547); conditions: enzymatic PGK inhibition, coupled luminescence read-out; series mostly up to 57.5 µM;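 also: control wells lack PGK and mark full inhibition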
In short: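 Inhibition of the enzyme is judged by a Kinase-Glo Plus luminescent signal following a one-hour incubation at room temperature. Because 1,3-BPG is unstable, it is made in situ by GAPDH at 100nM final; no-PGK wells define the baseline.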

[7] = biological target: phosphoglycerate mutase (Leishmania major) (UniProt Q4Q090); experiment: qHTS Validation Assay to Find Inhibitors of Phosphoglycerate Mutase (AID 504548); conditions: biochemical enzyme activity; series mostly up to 57.5 µM;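 also: end-point luminescence from Kinase-GloPlus after the PGAM reaction; % is scaled to controls: 0 for no effect and ±100 for the full control effect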
In short: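 L. major PGAM (1.25nM final) was added to substrate buffer and pinned compound, incubated 45 minutes at room temperature, then Kinase-GloPlus added; luminescence read after 10 minutes. Buffer: 100 mM TEA pH 7.6, 5 mM MgCl2, 0.01% Tween-20.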

[8] = biological target: Ubiquitin carboxyl-terminal hydrolase 1 (Homo sapiens) (UniProt O94782); experiment: Inhibitors of USP1/UAF1: Pilot qHTS (AID 504865); conditions: purified USP1/UAF1, Ub-rhodamine cleavage fluorescence; series mostly up to 114 µM;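 also: rhodamine fluorescence freed from ubiquitin-rhodamine substrate followed over time; top concentration of the series differs between compounds; % is scaled to controls: 0 for no effect and ±100 for the full control effect; nearly all actives have a fitted effect of over 35% in size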
In short: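 1nM USP1/UAF1 + cpd, 15 min RT; start w/ Ub-Rho 150nM final; kinetic FL 480/540 nm, 6 reads q60 s. Buffer 50mM HEPES pH 7.8, 0.5mM EDTA, 1mM TCEP, 0.01% Tween-20, 0.1 mg/ml BSA.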

[9] = qHTS for Inhibitors of ATXN expression: Validation (AID 588378); conditions: cell-based ATXN2 expression reporter assay, luminescence; series mostly up to 57.1 µM; also: % is scaled to controls: 0 for no effect and ±100 for the full control effect; nearly all actives have a fitted effect of over 75% in size
In short: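 Cells: HEK293-ATXN2-FFLuc, phenol-red free DMEM, 2 h attachment. Compound pin-transfer, 24 h, 37 degrees C, 5% CO2. CellTiter-Fluor 30 min, Ex405/Em525; Bright-Glo 5 min, luminescence 2 s exposure.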

[10] = biological target: DNA dC->dU-editing enzyme APOBEC-3G (Homo sapiens) (UniProt Q9HC16); experiment: qHTS for inhibitors of Vif-A3G interactions: Validation (AID 588379); conditions: Vif-A3G protein interaction assay; series mostly up to 46.1 µM; also: 0% is about no effect
In short: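 HeLa cells stably expressing Vif and A3G-eYFP, 700 cells/well, incubated overnight at 37 deg C, then exposed to compound overnight at 37 deg C. Inhibition of Vif-mediated degradation read as increased yellow fluorescence (Ex 488/Em 500-530) by laser-scanning cytometry.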

[11] = biological target: ATP-dependent 6-phosphofructokinase (Trypanosoma brucei brucei) (UniProt O15648); experiment: qHTS Assay to Find Inhibitors of T. brucei phosphofructokinase: hit validation (AID 492961);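 also: luminescence reports ADP formed as PFK phosphorylates fructose-6-phosphate with ATP; % is scaled to controls: 0 for no effect and ±100 for the full control effect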; conditions: T. brucei PFK, ADP-Glo luminescence; series mostly up to 51.4 µM
In short: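 Measures ADP output of PFK (1.25 nM) at 0.1 mM ATP, 0.5 mM F6P, pH 8.0 TEA buffer with 5 mM MgCl2. No-enzyme wells define full inhibition; uninhibited enzyme wells define zero.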

[12] = biological target: Thyrotropin-releasing hormone receptor (Homo sapiens) (UniProt P34981); experiment: qHTS for Small Molecule Agonists and Allosteric Enhancers of Human TRH Receptor: Validation Screen for Agonists (AID 493127;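 active = calcium activation more than 3 SD above the typical response in the agonist read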; also: 0% is about no effect); conditions: TRH receptor agonist cell assay; at 2 µM; stronger effect = higher value
In short: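 TRHR cells loaded with fluo-8 calcium dye; FDSS kinetic fluorescence (Ex 480/Em 530) read at 1 s/cycle after 23 nL compound addition. Agonist-mode calcium response recorded before the 10 nM TRH (EC20) addition.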

[13] = Nrf2 qHTS screen for inhibitors: Validation (AID 493153; active = well fitted inhibition curve with a large enough effect in the main read-out, with a control signal flat, not every such curve was filed as active); conditions: A549 ARE-Fluc reporter, 18-24 h; Potency: luciferase luminescence; viability change: measured here: cytotoxicity max response; luciferase luminescence, at 46.1 µM (top of the series)
In short: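 A549 cells carrying ARE-firefly luciferase reporter, 5000 cells/well in 5% FBS OPTI-MEM, treated with compound over a concentration series for 18-24 h at 37 C. Luciferase luminescence gave Nrf2 activity; CellTiter-Fluor fluorescence gave viability.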

[14] = biological target: Galactokinase (Homo sapiens) (UniProt P51570); experiment: qHTS Validation Assay for Inhibitors of Human Galactokinase (GALK) (AID 493189); conditions: purified human GALK enzyme activity, qHTS 7-point titration; series mostly up to 57.5 µM; also: 0% is about no effect
In short: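 Luminescence from leftover ATP (Kinase-Glo Plus, 10 min) served as read-out after a 1 h room-temperature reaction of 5 nM GALK, 100 uM galactose and 35 uM ATP at pH8.0.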

[15] = Validation screen for small molecules that induce DNA re-replication in SW480 colon adenocarcinoma cells (AID 504364); conditions: DNA re-replication phenotype (high-content imaging); series mostly up to 46.1 µM; also: 0% is about no effect
In short: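 SW480 cells (250/well) exposed 48 h at 37 C, 5% CO2, then Hoechst-stained 40 min. Nuclear DNA content imaged by fluorescence scanning (405 nm excitation, 500-530 nm emission); re-replication scored as increased nuclei with elevated intensity.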

[16] = qHTS for Inhibitors of ATXN expression: Validation of Cytotoxic Assay (AID 588349); conditions: cytotoxicity counter-screen for ATXN expression inhibitors, cell viability; series mostly up to 57.1 µM; also: % is scaled to controls: 0 for no effect and ±100 for the full control effect
In short: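 HEK293 cells treated with titrated compound for 72 hr at 37 degrees C; viability read as intracellular ATP by CellTiter Glo luminescence.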

[17] = biological target: D(1A) dopamine receptor (Homo sapiens) (UniProt P21728); experiment: HTS Assay for Allosteric Agonists of the Human D1 Dopamine Receptor: Primary Screen for Antagonists (AID 488983); conditions: D1 receptor cell assay, antagonist mode, qHTS titration; series mostly up to 41.8 µM;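 also: calcium flux response to an EC80 dopamine challenge measured with no-wash dye; % is scaled to controls: 0 for no effect and ±100 for the full control effect; nearly all actives have a fitted effect of over 65% in size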
In short: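 Tetracycline-induced HEK293 T-REx D1 line, force-coupled to calcium flux, read with no-wash calcium dye. Compound added after 10 s baseline, read 180 s for agonism, then EC80 dopamine added and read a further 180 s.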

[18] = biological target: Estrogen receptor (Homo sapiens) (UniProt P03372); experiment: qHTS assay for small molecule agonists of estrogen receptor alpha signaling (AID 588514; calls by dose curve;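 also: 0% = vehicle only and 100% = reference agonist; nearly all actives have a fitted effect of over 70% in size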); conditions: ER-alpha-UAS-bla HEK293, beta-lactamase ratio, 18 h; series mostly up to 76.8 µM
In short: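 ER-alpha-UAS-bla GripTite HEK293 cells, 5000/well in 2% charcoal/dextran-stripped FBS medium, treated with compound titrations 18 h at 37 C. CCF4 beta-lactamase read by fluorescence after 2 h RT; normalised to 20 nM 17-beta-estradiol (100%) and DMSO (0%), Hill fit for EC50 and efficacy.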

[19] = biological target: Estrogen receptor (Homo sapiens) (UniProt P03372); experiment: qHTS assay for small molecule antagonists of estrogen receptor alpha signaling (AID 588513; active = well fitted curve in the direction sought with a large enough effect in the signal ratio, with a control signal flat, not every such curve was filed as active; the % refers to the signal ratio; also: % is scaled to controls: 0 for no effect and ±100 for the full control effect); conditions: ER-alpha-UAS-bla HEK293, beta-lactamase ratio, antagonist mode; series mostly up to 76.9 µM
In short: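 Beta-lactamase reporter, antagonist mode, HEK 293 GripTite cells; 0.5nM E2 stimulus, 18 h, 37 C; CCF4 dye 2 h RT; fluorescence. IC50 and efficacy from Hill fits, normalized to E2 and DMSO.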

Chain of Phosphoglycerate kinase, glycosomal (Trypanosoma brucei brucei) (P07378 whole entry, looked up): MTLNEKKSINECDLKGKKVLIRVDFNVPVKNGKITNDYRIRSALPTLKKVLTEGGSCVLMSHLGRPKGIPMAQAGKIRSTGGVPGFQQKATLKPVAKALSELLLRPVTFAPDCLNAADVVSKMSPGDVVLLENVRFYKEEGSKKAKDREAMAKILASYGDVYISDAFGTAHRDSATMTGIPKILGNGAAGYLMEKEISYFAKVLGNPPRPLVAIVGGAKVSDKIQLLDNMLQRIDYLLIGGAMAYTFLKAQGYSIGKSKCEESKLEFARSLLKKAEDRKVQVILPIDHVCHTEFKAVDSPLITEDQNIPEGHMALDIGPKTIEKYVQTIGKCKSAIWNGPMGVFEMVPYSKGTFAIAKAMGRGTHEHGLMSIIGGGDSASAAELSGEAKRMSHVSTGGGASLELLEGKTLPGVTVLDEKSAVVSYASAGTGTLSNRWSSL
Chain of Estrogen receptor (Homo sapiens) (P03372 whole entry, looked up): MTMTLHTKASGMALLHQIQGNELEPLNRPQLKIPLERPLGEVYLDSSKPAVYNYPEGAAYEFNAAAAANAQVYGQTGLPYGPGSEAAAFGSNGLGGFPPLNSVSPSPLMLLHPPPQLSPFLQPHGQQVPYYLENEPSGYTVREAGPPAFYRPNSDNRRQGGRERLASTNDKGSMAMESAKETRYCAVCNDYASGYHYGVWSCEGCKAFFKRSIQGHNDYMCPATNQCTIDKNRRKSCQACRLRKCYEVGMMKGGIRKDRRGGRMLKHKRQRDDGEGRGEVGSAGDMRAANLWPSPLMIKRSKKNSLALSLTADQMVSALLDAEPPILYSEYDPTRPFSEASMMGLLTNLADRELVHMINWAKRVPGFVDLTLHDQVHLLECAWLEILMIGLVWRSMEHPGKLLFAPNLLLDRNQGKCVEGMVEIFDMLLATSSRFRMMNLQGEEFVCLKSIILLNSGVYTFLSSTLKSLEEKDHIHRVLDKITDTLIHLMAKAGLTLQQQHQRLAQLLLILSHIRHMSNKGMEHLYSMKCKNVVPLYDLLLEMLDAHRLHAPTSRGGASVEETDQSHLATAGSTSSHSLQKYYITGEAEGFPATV
Chain of ATPase family AAA domain-containing protein 5 (Homo sapiens) (Q96QE3 whole entry, looked up, the tested form may be a part): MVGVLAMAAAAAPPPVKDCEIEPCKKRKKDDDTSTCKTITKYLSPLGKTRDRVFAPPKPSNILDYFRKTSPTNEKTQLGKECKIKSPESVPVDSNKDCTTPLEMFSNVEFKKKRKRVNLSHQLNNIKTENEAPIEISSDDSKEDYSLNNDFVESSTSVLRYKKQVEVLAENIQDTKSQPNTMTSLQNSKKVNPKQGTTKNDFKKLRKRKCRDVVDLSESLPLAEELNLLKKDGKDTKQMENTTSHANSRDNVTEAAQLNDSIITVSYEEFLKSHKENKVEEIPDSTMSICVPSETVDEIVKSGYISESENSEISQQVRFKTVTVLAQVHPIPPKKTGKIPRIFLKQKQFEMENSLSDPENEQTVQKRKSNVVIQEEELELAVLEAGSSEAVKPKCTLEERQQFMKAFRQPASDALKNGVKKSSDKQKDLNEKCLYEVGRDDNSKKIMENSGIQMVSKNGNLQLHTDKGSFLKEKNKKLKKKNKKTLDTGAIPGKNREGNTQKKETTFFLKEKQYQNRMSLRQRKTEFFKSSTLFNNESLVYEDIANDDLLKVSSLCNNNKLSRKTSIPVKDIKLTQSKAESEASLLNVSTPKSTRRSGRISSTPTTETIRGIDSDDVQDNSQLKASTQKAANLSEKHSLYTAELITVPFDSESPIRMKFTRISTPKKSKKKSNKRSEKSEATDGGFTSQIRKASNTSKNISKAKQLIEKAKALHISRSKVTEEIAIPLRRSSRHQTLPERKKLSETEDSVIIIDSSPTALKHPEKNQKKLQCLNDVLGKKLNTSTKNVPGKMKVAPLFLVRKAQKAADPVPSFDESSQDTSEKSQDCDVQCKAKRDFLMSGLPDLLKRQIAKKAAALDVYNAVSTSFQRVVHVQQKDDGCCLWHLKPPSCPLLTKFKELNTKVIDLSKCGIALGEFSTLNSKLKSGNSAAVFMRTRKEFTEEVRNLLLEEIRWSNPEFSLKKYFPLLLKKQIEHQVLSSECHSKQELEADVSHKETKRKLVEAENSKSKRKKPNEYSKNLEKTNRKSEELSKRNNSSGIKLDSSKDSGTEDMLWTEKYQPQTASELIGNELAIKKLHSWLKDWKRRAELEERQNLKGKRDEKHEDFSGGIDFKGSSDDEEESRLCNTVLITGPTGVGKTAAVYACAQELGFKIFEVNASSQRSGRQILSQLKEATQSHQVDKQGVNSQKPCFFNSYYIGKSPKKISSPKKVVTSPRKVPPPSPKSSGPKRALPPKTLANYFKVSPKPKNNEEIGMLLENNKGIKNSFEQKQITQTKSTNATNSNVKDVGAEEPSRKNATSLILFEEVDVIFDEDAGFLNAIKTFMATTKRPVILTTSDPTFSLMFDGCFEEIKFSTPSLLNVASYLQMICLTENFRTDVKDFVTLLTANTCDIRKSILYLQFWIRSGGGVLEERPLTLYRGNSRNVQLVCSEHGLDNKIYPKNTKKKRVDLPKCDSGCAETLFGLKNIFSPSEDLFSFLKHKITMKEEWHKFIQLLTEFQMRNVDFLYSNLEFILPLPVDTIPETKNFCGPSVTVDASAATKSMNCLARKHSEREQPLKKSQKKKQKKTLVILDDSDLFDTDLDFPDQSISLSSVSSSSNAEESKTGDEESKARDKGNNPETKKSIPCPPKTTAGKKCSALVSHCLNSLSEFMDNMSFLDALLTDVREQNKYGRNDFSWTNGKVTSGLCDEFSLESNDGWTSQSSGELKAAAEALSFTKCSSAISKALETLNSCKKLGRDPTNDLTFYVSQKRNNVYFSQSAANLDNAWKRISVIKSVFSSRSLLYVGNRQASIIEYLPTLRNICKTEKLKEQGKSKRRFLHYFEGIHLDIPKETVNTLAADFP
Chain of Peptidyl-prolyl cis-trans isomerase NIMA-interacting 1 (Homo sapiens) (Q13526 whole entry, looked up): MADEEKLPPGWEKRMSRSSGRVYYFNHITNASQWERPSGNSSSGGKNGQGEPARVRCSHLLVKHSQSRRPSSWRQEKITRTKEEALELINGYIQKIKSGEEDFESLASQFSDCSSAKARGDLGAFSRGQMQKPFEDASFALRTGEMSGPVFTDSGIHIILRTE
Chain of D(1A) dopamine receptor (Homo sapiens) (P21728 whole entry, looked up): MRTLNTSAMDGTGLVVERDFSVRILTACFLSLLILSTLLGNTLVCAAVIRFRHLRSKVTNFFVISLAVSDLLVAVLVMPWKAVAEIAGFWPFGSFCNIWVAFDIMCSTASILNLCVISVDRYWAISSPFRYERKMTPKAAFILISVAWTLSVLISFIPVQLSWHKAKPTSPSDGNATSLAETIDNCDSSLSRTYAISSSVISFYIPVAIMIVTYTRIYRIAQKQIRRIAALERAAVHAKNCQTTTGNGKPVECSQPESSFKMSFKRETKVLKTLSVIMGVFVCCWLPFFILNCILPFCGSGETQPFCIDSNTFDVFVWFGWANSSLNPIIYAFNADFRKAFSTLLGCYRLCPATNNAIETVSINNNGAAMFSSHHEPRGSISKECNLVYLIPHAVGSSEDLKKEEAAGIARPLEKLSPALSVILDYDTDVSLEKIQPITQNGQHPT
Chain of Galactokinase (Homo sapiens) (P51570 whole entry, looked up): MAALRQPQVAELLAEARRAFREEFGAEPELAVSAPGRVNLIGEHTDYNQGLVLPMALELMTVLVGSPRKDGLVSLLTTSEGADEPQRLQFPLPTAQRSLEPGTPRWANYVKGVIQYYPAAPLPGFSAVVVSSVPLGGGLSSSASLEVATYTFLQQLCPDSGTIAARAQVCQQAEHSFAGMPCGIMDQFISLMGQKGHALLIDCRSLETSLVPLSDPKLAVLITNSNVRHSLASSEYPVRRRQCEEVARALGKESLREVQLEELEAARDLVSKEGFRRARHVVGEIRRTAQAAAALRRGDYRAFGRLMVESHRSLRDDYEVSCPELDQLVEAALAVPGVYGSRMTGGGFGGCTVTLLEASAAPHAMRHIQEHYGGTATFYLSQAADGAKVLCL
Chain of Ubiquitin carboxyl-terminal hydrolase 1 (Homo sapiens) (O94782 whole entry, looked up): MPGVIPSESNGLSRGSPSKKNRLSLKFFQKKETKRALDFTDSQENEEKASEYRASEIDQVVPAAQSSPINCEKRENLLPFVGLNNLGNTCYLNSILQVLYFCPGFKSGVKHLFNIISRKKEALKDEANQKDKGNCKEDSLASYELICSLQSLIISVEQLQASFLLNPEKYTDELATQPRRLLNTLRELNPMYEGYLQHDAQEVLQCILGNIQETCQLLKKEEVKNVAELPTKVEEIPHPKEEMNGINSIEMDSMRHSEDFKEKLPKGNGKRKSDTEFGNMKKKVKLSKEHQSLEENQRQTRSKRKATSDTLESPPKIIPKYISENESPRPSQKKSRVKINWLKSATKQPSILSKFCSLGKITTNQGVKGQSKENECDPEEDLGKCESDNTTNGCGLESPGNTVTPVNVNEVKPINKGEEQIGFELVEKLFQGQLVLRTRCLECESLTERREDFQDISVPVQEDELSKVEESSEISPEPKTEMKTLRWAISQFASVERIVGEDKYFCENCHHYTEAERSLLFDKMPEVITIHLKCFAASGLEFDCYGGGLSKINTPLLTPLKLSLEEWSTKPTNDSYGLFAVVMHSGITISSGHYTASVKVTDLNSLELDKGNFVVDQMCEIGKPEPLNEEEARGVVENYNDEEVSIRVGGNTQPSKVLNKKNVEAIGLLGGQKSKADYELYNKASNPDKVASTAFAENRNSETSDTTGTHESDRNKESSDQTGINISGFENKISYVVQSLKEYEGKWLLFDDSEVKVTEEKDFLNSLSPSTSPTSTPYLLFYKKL
Chain of DNA dC->dU-editing enzyme APOBEC-3G (Homo sapiens) (Q9HC16 whole entry, looked up): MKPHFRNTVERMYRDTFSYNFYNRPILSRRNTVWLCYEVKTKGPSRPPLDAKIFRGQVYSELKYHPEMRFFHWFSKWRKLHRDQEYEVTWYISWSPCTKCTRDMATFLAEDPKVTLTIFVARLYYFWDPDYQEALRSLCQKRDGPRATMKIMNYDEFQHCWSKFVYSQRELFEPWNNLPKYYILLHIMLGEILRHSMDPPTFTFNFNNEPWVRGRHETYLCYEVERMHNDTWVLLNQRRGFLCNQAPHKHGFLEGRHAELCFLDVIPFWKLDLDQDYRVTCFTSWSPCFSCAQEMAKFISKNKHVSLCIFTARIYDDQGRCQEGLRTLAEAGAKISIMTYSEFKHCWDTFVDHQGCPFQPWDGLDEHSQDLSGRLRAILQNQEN

COc1ccc2c(c1OC)C(=O)O[C@@H]2[C@H]1c2c(cc3c(c2OC)OCO3)CCN1C
inactive: Potency [1] | Potency [2] | Potency [3] | outcome [4] | outcome [5] | outcome [6] | outcome [7] | Potency [8] | Potency [9] | outcome [10]

NC(N)=N/N=C/c1c(Cl)cccc1Cl
6.68%: viability change [13]
inactive: outcome [11] | Potency [3] | activation [12] -6.19% | Potency [13] | outcome [4] | outcome [14] | outcome [15] | outcome [5] | outcome [6] | outcome [7] | Potency [8]

NC(N)=NC(=O)Cc1c(Cl)cccc1Cl
inactive: Potency [1] | Potency [2] | Potency [3] | activation [12] 1.44% | outcome [4] | outcome [14] | outcome [15] | outcome [5] | outcome [6] | outcome [7] | Potency [8] | Potency [9] | outcome [10]

O=C(O)CCCCCCCC(=O)O
9.01%: viability change [13]
inactive: Potency [1] | Potency [3] | activation [12] -3.19% | Potency [13] | outcome [4] | outcome [14] | outcome [15] | outcome [5] | outcome [6] | outcome [7] | Potency [8] | Potency [16] | Potency [9]

Cc1scc2c1N(C(=O)CN1CCN(C)CC1)c1ccccc1NC2=O
inactive: Potency [17] | Potency [2] | Potency [3] | activation [12] 0.5% | Potency [13] | outcome [4] | outcome [14] | outcome [15] | outcome [5] | outcome [7] | Potency [8] | Potency [9] | outcome [10]
3.95%: viability change [13]

CO[C@@]1(NC(=O)CSCC#N)C(=O)N2C(C(=O)O)=C(CSc3nnnn3C)CS[C@@H]21
inactive: Potency [1] | Potency [2] | Potency [3] | activation [12] 1.44% | Potency [13] | outcome [14] | outcome [15] | outcome [6] | Potency [8] | Potency [9]
1.13%: viability change [13]

CC(C)(C)c1ccc(C(=O)CCCN2CCC(OC(c3ccccc3)c3ccccc3)CC2)cc1
-5.59%: viability change [13]
inactive: outcome [11] | Potency [2] | Potency [13] | outcome [4] | outcome [5] | outcome [6] | outcome [7] | Potency [16] | Potency [9]

NC(=Nc1ccccc1)Nc1ccccc1
inactive: outcome [11] | Potency [8] | Potency [18]

CN1CCN(CC(=O)N2c3ccccc3C(=O)Nc3cccnc32)CC1
inactive: Potency [17] | Potency [2] | Potency [13] | outcome [14] | outcome [15] | outcome [5] | outcome [7] | Potency [8] | Potency [16] | Potency [9] | outcome [10]
11.6%: viability change [13]

O=C1NCN(c2ccccc2)C12CCN(CCCC(c1ccc(F)cc1)c1ccc(F)cc1)CC2
inactive: Potency [1] | activation [12] 0.75% | outcome [14] | outcome [15] | outcome [5] | outcome [6] | Potency [16] | Potency [9]
active: Potency [3] 25.9 µM

CCCN1C[C@H](CSC)C[C@@H]2c3cccc4[nH]cc(c34)C[C@H]21
2.56%: viability change [13]
inactive: Potency [1] | Potency [2] | Potency [3] | activation [12] 1.44% | Potency [13] | outcome [4] | outcome [14] | outcome [15] | outcome [5] | Potency [8] | Potency [9] | outcome [10]

COc1cc(Cc2cnc(N)nc2N)cc(OC)c1OC
inactive: Potency [1] | activation [12] 0.312% | Potency [13] | outcome [14] | outcome [15] | outcome [5] | outcome [7] | Potency [8] | Potency [16] | Potency [9] | outcome [10] | outcome [19] | Potency [18]
1.71%: viability change [13]
